CYP2C19 act – increases human CYP2C19 enzyme activity. P33261. recombinant CYP2C19, luciferin-H EGE luminescence; active compounds read high; 0 = fully inhibited enzyme, 1 = untreated enzyme. activation factor at 5 µM. 96,000 tested, under 10 active. AID 1025;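 active = activation factor of at least 2 at 5 µM in the primary screen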
CYP2C19 inh – inhibitors of human CYP2C19 | P33261 | CYP2C19 Supersomes, luciferin-H EGE luminescence, 30 min | inhibition, % at 5 µM | actives 21% (n = 96,000) | AID 778;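 active = CYP2C19 inhibition above a set limit at 5 µM in the primary screen, cut at about 50% in these data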
CYP2C9 act – increases human cytochrome P450 2C9 activity | actives 1.4% (n = 96,000) | P11712 | activation factor at 5 µM | recombinant CYP2C9, luciferin-H conversion, luminescence; active compounds read high; factor 1 = untreated enzyme, 0 = blocked;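 active = activation factor of 2 or more for CYP2C9 at a 5 µM dose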
Target sequence (P11712 whole entry, looked up): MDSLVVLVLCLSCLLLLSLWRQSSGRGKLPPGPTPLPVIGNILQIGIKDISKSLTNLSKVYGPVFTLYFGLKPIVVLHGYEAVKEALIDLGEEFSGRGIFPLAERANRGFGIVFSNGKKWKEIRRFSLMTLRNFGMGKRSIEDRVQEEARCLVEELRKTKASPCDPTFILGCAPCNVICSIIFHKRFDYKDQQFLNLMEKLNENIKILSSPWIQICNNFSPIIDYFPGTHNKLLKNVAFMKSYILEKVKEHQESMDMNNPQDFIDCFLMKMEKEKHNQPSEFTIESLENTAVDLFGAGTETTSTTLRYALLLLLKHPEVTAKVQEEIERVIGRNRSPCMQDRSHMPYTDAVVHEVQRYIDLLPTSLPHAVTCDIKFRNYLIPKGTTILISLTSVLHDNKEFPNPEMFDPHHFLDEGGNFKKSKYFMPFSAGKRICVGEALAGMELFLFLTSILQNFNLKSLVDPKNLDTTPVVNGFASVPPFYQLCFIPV
CYP2C9 inh – inhibitors of human CYP2C9; P11712; CYP2C9 Supersomes, luciferin-H conversion, luminescence; inhibition, % at 5 µM; actives 20% (n = 96,000);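 active = blocking of liver enzyme CYP2C9 beyond about 50% at 5 µM, limit read from the data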
Hits are given with their value; 0 = inactive. Most compounds without a hit are left out; they make up all but 31% or so of the library.

SMILES	CYP2C19 act	CYP2C19 inh	CYP2C9 act	CYP2C9 inh
CCCCN(NC(C)=O)c1nc(Cl)nc(NC(C)C)n1	0	0	0	0
O=CN1CC(=O)N(c2ccccc2)c2c([nH]c3ccccc23)C1	0	79	0	0
CCOCCCNc1nc2c(c(=O)n(C)c(=O)n2C)n1CCCc1ccccc1	0	68	0	82
c1ccc(-c2nnc3sc(-c4csc5c4CCCC5)nn23)cc1	0	0	0	0
O=C(CN1CCN(Cc2ccccc2F)C1=O)NCc1ccco1	0	0	0	0
COc1cccc(/C=N/n2c(C)nc3ccccc32)c1OC	0	0	0	68.5
CCOc1ccc(-c2nc(C#N)c(N3CCN(Cc4ccccc4)CC3)o2)cc1	0	0	0	67
O=C(CSc1nc(-c2ccccc2)nn1C(=O)c1ccccc1)Nc1cccc([N+](=O)[O-])c1	0	0	0	68
CCCCC(CC)C(=O)NCc1ccccc1OC (configuration not stated)	0	53.4	0	0
COc1ccccc1NC(=S)NNC(=O)c1c(Cl)c(C)nn1C	0	0	0	66
O=C(O)C1CC=CCC1C(=O)Nc1ccc(S(=O)(=O)N2CCCc3ccccc32)cc1 (configuration not stated)	0	0	0	63.0
CC1CCN(C(=O)CN(C2CCCCC2)S(C)(=O)=O)CC1	0	0	0	0
Cc1cc(C)n(-c2nc3ccccc3c(=O)n2OCC(N)=O)n1	0	0	0	0
CC(=O)NC1C(=O)Nc2c1cccc2C(F)(F)F (configuration not stated)	0	0	0	0
CCOc1ccccc1NC(=O)CSc1nnc(-c2ccccn2)n1Cc1ccco1	0	72.3	0	79.1
CC(=O)Nc1cc(S(=O)(=O)Nc2ccccc2C)c(C)cc1C	0	51.0	0	0
COc1ccc(CSc2nnc(SCc3ccc([N+](=O)[O-])cc3)s2)cc1	0	0	0	0
CCCn1c(=O)c2ccccc2n2c(SCCOc3ccccc3F)nnc12	0	56	0	0
CCOC(=O)N1CCC(NS(=O)(=O)c2cc3c(cc2C)NC(=O)CO3)CC1	0	0	0	0
COc1ccc(NS(=O)(=O)c2cccc3nsnc23)cc1OC	0	82	0	0
COC(=O)CSc1nc(C)c(Oc2ccccc2)c(=O)[nH]1	0	64	0	0
O=C(c1ccccc1C(=O)N1CCN(c2ccccc2F)CC1)N1CCN(c2ccccc2F)CC1	0	69.6	0	89.0
COc1cc(OC)c(C2Oc3nc(SC)nnc3-c3ccccc3N2C(C)=O)cc1OC (configuration not stated)	0	0	0	0
CC1=CC(C)(C)N2C(=O)C3(SCC(=O)N3c3ccc(F)cc3)c3cc(C)cc1c32 (configuration not stated)	0	0	0	63
Cc1c(C#N)c2ccccc2n1CC(=O)N1CCCC1	0	0	0	0
SMILES	CYP2C19 act	CYP2C19 inh	CYP2C9 act	CYP2C9 inh
O=C(CSc1nc2ccccc2[nH]1)Nc1c(F)cccc1F	0	51	0	0
COc1cc(C(c2nnnn2C(C)(C)C)N2CCN(c3nc4ccccc4s3)CC2)ccc1O (configuration not stated)	0	61	0	97
Cc1noc(C)c1CN1C(=O)NC2(CCCCCCC2)C1=O	0	61	0	0
CC1(C)C2CCC1(C)C(OC(=O)CSc1nc(N)cc(=O)[nH]1)C2 (configuration not stated)	0	0	0	0
COc1ccccc1/C=N/Nc1nccnc1Cl	0	50.8	0	0
COc1nc(-c2ccccc2)ccc1-c1noc(-c2ccccc2F)n1	0	0	0	0
Cc1cccc(C)c1N1C(=O)CC(N(O)c2ccccc2)C1=O (configuration not stated)	0	97	0	0
CC1=C(C(=O)OC(C)C)C(C)C(C(=O)OC(C)C)=C(C)N1	0	100.4	0	92.3
CCC(c1nnnn1C(C)C)N1CCN(C2CCCC2)CC1 (configuration not stated)	0	0	0	0
CCOCCc1nnc(NC(=O)COC)s1	0	0	0	0
CCn1c(C(=O)N2CCC(C(=O)NCCCSC3CCCCC3)CC2)cc2sccc21	0	53	0	0
COc1ccc(/C=N/n2c(SC)nnc2-c2ccccc2)cc1C	0	54.1	0	0
CCCCOC(=O)Nc1nc(C)c(C(=O)OCC)s1	0	0	0	0
O=C(O)CCc1n[nH]c(=S)[nH]c1=O	0	0	0	0
CC1(C)CC2CC(C)(CN2C(=O)COC(=O)c2ccc(Cl)c(N)c2)C1 (configuration not stated)	0	0	0	0
CCN1C(=O)CC(N2CCN(C(c3ccccc3)c3ccccc3)CC2)C1=O (configuration not stated)	0	0	0	0
Cc1cc(O)c(NC(=S)NC(=O)c2ccc(-c3ccc(Cl)cc3)o2)cc1C	0	0	0	0
CCOc1ccccc1N=c1oc2cc(O)ccc2cc1C(=O)NCC1CCCO1 (configuration not stated)	0	0	0	53.4
CC(C)c1nnc(NC(=O)C2CCN(c3nc4ccccc4s3)CC2)s1	0	0	0	0
Cc1cc(C(=O)CSc2nnc(-c3ccco3)o2)c(C)n1Cc1ccco1	0	0	0	0
CCOC(=O)/C(C#N)=C/c1ccc(OCC(=O)Nc2cc(C)ccc2C)c(OC)c1	0	0	0	0
O=c1ccc(NS(=O)(=O)c2ccccc2)cn1Cc1ccc(Cl)c(Cl)c1	0	98	0	79
CCOCCCNCc1ccc(OC)c(OC)c1	0	0	0	60.8
Cn1c(SCC(=O)NCCNC(=O)CSc2nnc(C(F)(F)F)n2C)nnc1C(F)(F)F	0	0	0	0
COc1ccc(Cl)cc1-c1nc(-c2ccncc2)no1	0	79	0	0
SMILES	CYP2C19 act	CYP2C19 inh	CYP2C9 act	CYP2C9 inh
O=S(=O)(c1cccs1)N1CCN(C/C=C/c2ccccc2)CC1	0	86.4	0	73.7
O=S(=O)(c1ccc(Cl)s1)N1CCN(Cc2ccccc2)CC1	0	84	0	61
CCCCN(CC)Cc1ccc(CNC(=O)Nc2ccc(OCC)cc2)o1	0	0	0	0
N#CCCn1ncn(-c2ccccc2)c1=S	0	0	0	0
CC(C)CCNC(=O)C(c1ccco1)N(Cc1ccc(F)cc1)C(=O)c1snc(C(N)=O)c1N (configuration not stated)	0	67	0	0
CCCn1c(SCC(=O)Nc2ccccc2CC)nnc1C(C)C	0	0	0	0
O=C(NCCCn1ccnc1)NC(C(F)(F)F)C(F)(F)F	0	80	0	68

High-throughput results (PubChem BioAssay)
